Laboratory results: PubChem BioAssay (EPA / NIEHS)
Active and inactive are the calls of the source. Rule for the calls: active = hit-call score of the fitted dose curve at least 0.9, where 1 is the maximum; inactive = score below 0.9.

Key:
Conditions in all cases: mRNA level, 48 h; actives raise or lower the signal
[1] = read-out: Alpha-fetoprotein (AFP) gene, AFP (gene 174); assay: LTEA_HepaRG_AFP: Life Technologies and Expression Analysis (LTEA) Assay for Alpha-fetoprotein (AFP) gene using HepaRG (AID 2283472)
Procedure, shortened: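 Differentiated human HepaRG cells exposed 48 h in serum-free induction medium, 8-point half-log series from 100 uM in 0.5% DMSO, duplicate. AFP mRNA by qRT-PCR, normalized to ACTB, GAPDH, POLR2A; bidirectional fit vs DMSO.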

BCL2L11 (gene 10018) = assay: LTEA_HepaRG_BCL2L11: Life Technologies and Expression Analysis (LTEA) Assay for Bcl-2 (BCL2L11) gene using HepaRG (AID 2283473)
Procedure, shortened: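 BCL2L11 transcript levels are measured by Fluidigm qRT-PCR, normalized to three housekeeping genes. HepaRG cultures were plated 48 h, then treated 48 h with test chemical (top 100 uM, half-log, 0.5% DMSO vehicle); curves were fitted bidirectionally against DMSO.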

[2] = read-out: Apolipoprotein A-V (APOA5) gene, APOA5 (gene 116519); assay: LTEA_HepaRG_APOA5: Life Technologies and Expression Analysis (LTEA) Assay for Apolipoprotein A-V (APOA5) gene using HepaRG (AID 2283474)
Procedure, shortened: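 APOA5 transcript levels were quantified by qRT-PCR, normalized to three housekeeping genes, after 48 h chemical treatment of HepaRG cells (8 points, 100 uM maximum, half-log steps, 0.5% DMSO). Curves fitted in both directions against vehicle.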

[3] = read-out: Apoptosis regulator Bcl-2 (Homo sapiens) (UniProt P10415); assay: LTEA_HepaRG_BCL2: Life Technologies and Expression Analysis (LTEA) Assay for Bcl-2 gene using HepaRG (AID 2283475)
Procedure, shortened: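 Differentiated human HepaRG cells in serum-free induction medium exposed 48 h, in duplicate, to 8-point half-log series from 100 uM in 0.5% DMSO. BCL2 mRNA by qRT-PCR (TaqMan/Fluidigm), normalized to ACTB, GAPDH, POLR2A; bidirectional fit against DMSO.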

[4] = read-out: Bcl-2 (BID) gene, BID (gene 637); assay: LTEA_HepaRG_BID: Life Technologies and Expression Analysis (LTEA) Assay for Bcl-2 (BID) gene using HepaRG (AID 2283476)
Procedure, shortened: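 Gene expression by qRT-PCR in HepaRG cells after 48 h exposure, duplicate wells, eight half-log concentrations topping at 100 uM in 0.5% DMSO. Normalized to ACTB, GAPDH, POLR2A; bidirectional fitting relative to DMSO.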

Caspase-3 (Homo sapiens) = Caspase-3 (Homo sapiens) (UniProt P42574); assay: LTEA_HepaRG_CASP3: Life Technologies and Expression Analysis (LTEA) Assay for cysteine-aspartic acid protease (CASP3) using HepaRG (AID 2283477)
Procedure, shortened: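 Expression of CASP3 was quantified by TaqMan qRT-PCR against three housekeeping genes (ACTB, GAPDH, POLR2A), bidirectionally versus 0.5% DMSO. HepaRG cultures received compounds in duplicate, top 100 uM with half-log steps, for 48 h in serum-free induction medium.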

[5] = read-out: Cytochrome P450 (CYP1A2), CYP1A2 (gene 1544); assay: LTEA_HepaRG_CYP1A2: Life Technologies and Expression Analysis (LTEA) Assay for Cytochrome P450 (CYP1A2) using HepaRG (AID 2283479)
Procedure, shortened: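 CYP1A2 transcript measured by TaqMan qRT-PCR against three housekeeping genes after 48-hour chemical exposure of HepaRG cells. Eight-point half-log series topping at 100 uM in 0.5% DMSO, duplicates; gain or loss fitted relative to vehicle.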

[6] = read-out: cysteine-aspartic acid protease (CASP8), CASP8 (gene 841); assay: LTEA_HepaRG_CASP8: Life Technologies and Expression Analysis (LTEA) Assay for cysteine-aspartic acid protease (CASP8) using HepaRG (AID 2283480)
Procedure, shortened: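 Differentiated human HepaRG cells, plated 48 h then switched to serum-free induction medium, were exposed in duplicate for 48 h to 8 half-log concentrations up to 100 uM in 0.5% DMSO. CASP8 mRNA was quantified by qRT-PCR, normalized to ACTB/GAPDH/POLR2A.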

[7] = read-out: Cytochrome P450 (CYP2B6), CYP2B6 (gene 1555); assay: LTEA_HepaRG_CYP2B6: Life Technologies and Expression Analysis (LTEA) Assay for Cytochrome P450 (CYP2B6) using HepaRG (AID 2283481)
Procedure, shortened: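 CYP2B6 transcript level quantified by qRT-PCR against three housekeeping genes, fitted bidirectionally relative to DMSO. HepaRG cultures received chemicals for 48 h, 8-point half-log series from 100 uM in 0.5% DMSO, duplicate wells, serum-free induction medium.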

[8] = read-out: Cytochrome P450 2C19 (Homo sapiens) (UniProt P33261); assay: LTEA_HepaRG_CYP2C19: Life Technologies and Expression Analysis (LTEA) Assay for CYP2C19 using HepaRG (AID 2283482)
Procedure, shortened: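 CYP2C19 transcript levels by qRT-PCR, normalized to three housekeeping genes, in HepaRG cells after 48 h chemical exposure. Eight-point half-log series topping at 100 uM, 0.5% DMSO vehicle. Increases and decreases both fitted against DMSO.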

CYP2C8 (gene 1558) = assay: LTEA_HepaRG_CYP2C8: Life Technologies and Expression Analysis (LTEA) Assay for CYP2C8 using HepaRG (AID 2283483)
Procedure, shortened: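 Differentiated human HepaRG cells were exposed for 48 h in serum-free induction medium to eight half-log concentrations up to 100 uM in 0.5% DMSO, in duplicate. CYP2C8 mRNA was measured by TaqMan qRT-PCR, normalized to ACTB, GAPDH and POLR2A, and fitted bidirectionally against DMSO.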

CYP2C9 (gene 1559) = assay: LTEA_HepaRG_CYP2C9: Life Technologies and Expression Analysis (LTEA) Assay for CYP2C9 using HepaRG (AID 2283484)
Procedure, shortened: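 Differentiated human HepaRG cells were exposed 48 h in serum-free induction medium to eight half-log concentrations up to 100 uM in 0.5% DMSO. CYP2C9 mRNA was measured by qRT-PCR, normalized to ACTB, GAPDH and POLR2A, and fitted bidirectionally against DMSO.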

CYP2E1 (gene 1571) = assay: LTEA_HepaRG_CYP2E1: Life Technologies and Expression Analysis (LTEA) Assay for CYP2E1 using HepaRG (AID 2283485)
Procedure, shortened: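 HepaRG cells, plated 48 h, then exposed 48 h in serum-free induction medium to eight half-log concentrations from 100 uM in 0.5% DMSO, duplicate. CYP2E1 mRNA by qRT-PCR, normalized to ACTB/GAPDH/POLR2A; bidirectional fit versus DMSO.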

CYP4A11 (gene 1579) = assay: LTEA_HepaRG_CYP4A11: Life Technologies and Expression Analysis (LTEA) Assay for CYP4A11 using HepaRG (AID 2283486)
Procedure, shortened: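 Readout is CYP4A11 transcript level by qRT-PCR, normalized to three housekeeping genes and fitted bidirectionally against 0.5% DMSO. Human HepaRG cells were treated 48 h, in duplicate, with an 8-point half-log series topping at 100 uM.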

[9] = read-out: DNA damage-inducible transcript 3 (DDIT3), DDIT3 (gene 1649); assay: LTEA_HepaRG_DDIT3: Life Technologies and Expression Analysis (LTEA) Assay for DNA damage-inducible transcript 3 (DDIT3) using HepaRG (AID 2283488)
Procedure, shortened: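 HepaRG cells, 48 h after plating, exposed 48 h in serum-free induction medium to 8 half-log concentrations up to 100 uM in 0.5% DMSO, in duplicate. DDIT3 mRNA measured by TaqMan qRT-PCR, normalized to ACTB, GAPDH and POLR2A. Fitted bidirectionally against DMSO.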

[10] = read-out: Pro-epidermal growth factor (Homo sapiens) (UniProt P01133); assay: LTEA_HepaRG_EGF: Life Technologies and Expression Analysis (LTEA) Assay for Epidermal growth factor (EGF) using HepaRG (AID 2283489)
Procedure, shortened: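 EGF transcript measured by Fluidigm TaqMan qRT-PCR with three housekeeping genes for normalization, 48 h after dosing HepaRG cultures in duplicate (top 100 uM, half-log steps, 0.5% DMSO vehicle). Gain or loss relative to DMSO fitted.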

[11] = read-out: Early growth response protein 1 (EGR1) transcription factor, EGR1 (gene 1958); assay: LTEA_HepaRG_EGR1: Life Technologies and Expression Analysis (LTEA) Assay for Early growth response protein 1 (EGR1) transcription factor using HepaRG (AID 2283490)
Procedure, shortened: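 Differentiated human HepaRG cells in serum-free induction medium were exposed in duplicate for 48 h to eight concentrations (top 100 uM, half-log steps) in 0.5% DMSO. EGR1 mRNA was quantified by qRT-PCR, normalized to ACTB, GAPDH and POLR2A, and fitted bidirectionally versus DMSO.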

[12] = read-out: Cytochrome P450 (CYP24A1), CYP24A1 (gene 1591); assay: LTEA_HepaRG_CYP24A1: Life Technologies and Expression Analysis (LTEA) Assay for Cytochrome P450 (CYP24A1) using HepaRG (AID 2283478)
Procedure, shortened: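 mRNA of CYP24A1 quantified by TaqMan qRT-PCR (ACTB/GAPDH/POLR2A normalization) after 48 h chemical exposure of HepaRG cells, top concentration 100 uM, half-log steps, 0.5% DMSO vehicle, duplicates. Curves fitted bidirectionally against DMSO baseline.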

[13] = read-out: Cytochrome P450 3A4 (Homo sapiens) (UniProt P08684); assay: LTEA_HepaRG_CYP3A4: Life Technologies and Expression Analysis (LTEA) Assay for CYP3A4 using HepaRG (AID 2283487)
Procedure, shortened: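 CYP3A4 transcript measured by TaqMan qRT-PCR and normalized to three housekeeping genes after 48 h chemical exposure of human HepaRG cells. Top concentration 100 uM, half-log steps, 0.5% DMSO vehicle; gain or loss fitted against DMSO baseline.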

[14] = read-out: Ezrin (EZR), EZR (gene 7430); assay: LTEA_HepaRG_EZR: Life Technologies and Expression Analysis (LTEA) Assay for Ezrin (EZR) using HepaRG (AID 2283491)
Procedure, shortened: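 HepaRG, 48 h chemical exposure, 8-pt half-log series from 100 uM, 0.5% DMSO vehicle, duplicates. Read-out: EZR mRNA by TaqMan qRT-PCR (Fluidigm array), housekeeping-normalized; bidirectional curve fit vs DMSO baseline.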

Measured: AC50

Caspase-3 (Homo sapiens), sequence (P42574 whole entry, looked up): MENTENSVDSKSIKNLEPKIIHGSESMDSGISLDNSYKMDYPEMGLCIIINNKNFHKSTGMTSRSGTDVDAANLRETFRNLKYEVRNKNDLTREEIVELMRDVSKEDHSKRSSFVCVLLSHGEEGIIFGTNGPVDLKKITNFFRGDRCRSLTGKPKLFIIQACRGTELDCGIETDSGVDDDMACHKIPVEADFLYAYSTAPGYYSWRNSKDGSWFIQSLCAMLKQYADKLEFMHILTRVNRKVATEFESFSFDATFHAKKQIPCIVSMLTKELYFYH
Cytochrome P450 2C19 (Homo sapiens), sequence (P33261 whole entry, looked up): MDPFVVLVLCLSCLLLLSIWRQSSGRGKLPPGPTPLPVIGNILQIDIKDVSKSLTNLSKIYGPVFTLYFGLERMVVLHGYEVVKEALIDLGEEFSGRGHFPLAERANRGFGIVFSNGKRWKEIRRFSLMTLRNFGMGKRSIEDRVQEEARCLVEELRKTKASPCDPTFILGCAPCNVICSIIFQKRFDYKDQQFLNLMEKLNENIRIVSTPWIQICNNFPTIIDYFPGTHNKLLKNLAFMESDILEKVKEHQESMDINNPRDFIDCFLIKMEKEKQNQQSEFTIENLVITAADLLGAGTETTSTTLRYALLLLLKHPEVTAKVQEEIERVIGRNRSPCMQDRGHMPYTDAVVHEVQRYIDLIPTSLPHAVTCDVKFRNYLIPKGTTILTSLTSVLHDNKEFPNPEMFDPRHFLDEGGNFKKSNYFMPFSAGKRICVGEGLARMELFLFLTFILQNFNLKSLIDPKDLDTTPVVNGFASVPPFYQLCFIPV
Apoptosis regulator Bcl-2 (Homo sapiens), sequence (P10415 whole entry, looked up): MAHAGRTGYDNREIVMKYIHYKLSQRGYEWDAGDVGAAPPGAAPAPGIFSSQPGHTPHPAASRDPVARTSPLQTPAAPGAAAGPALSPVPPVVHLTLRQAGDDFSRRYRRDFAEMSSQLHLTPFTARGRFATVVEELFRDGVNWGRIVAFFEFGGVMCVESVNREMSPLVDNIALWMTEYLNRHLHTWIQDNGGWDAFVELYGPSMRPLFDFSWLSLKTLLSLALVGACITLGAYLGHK
Cytochrome P450 3A4 (Homo sapiens), sequence (P08684 whole entry, looked up): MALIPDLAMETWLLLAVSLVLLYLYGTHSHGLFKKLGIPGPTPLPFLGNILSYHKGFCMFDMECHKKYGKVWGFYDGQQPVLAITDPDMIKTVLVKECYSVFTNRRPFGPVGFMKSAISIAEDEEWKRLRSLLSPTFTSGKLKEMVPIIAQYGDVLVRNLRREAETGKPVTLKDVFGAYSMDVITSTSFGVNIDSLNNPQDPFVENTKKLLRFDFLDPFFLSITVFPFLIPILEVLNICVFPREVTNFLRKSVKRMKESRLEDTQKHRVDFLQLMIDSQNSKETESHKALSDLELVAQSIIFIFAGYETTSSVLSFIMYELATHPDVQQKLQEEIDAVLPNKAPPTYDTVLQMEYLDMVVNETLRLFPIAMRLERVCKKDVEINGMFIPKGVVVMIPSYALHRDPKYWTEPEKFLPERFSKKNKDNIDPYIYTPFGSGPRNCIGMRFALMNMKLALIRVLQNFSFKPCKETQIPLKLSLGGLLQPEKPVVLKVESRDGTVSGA

CCCCCCCCN(C)CCCCCCCC
not listed: [12] | [13] | [14]
inactive: all other assays above

Cc1c2ccccc2c(C)c2c1ccc1ccccc12
active: [1] 51.5 µM | BCL2L11 (gene 10018) 29.6 µM | [2] 50 µM | [3] 78.3 µM | [5] 85 µM | [7] 50 µM | [8] 75.9 µM | CYP2C8 (gene 1558) 37.7 µM | CYP2C9 (gene 1559) 37.2 µM | CYP4A11 (gene 1579) 33.2 µM | [13] 78.8 µM | [9] 33.9 µM
inactive: [4] | Caspase-3 (Homo sapiens) | [12] | [6] | [11] | [14]

CO[C@H]1/C=C/O[C@@]2(C)Oc3c(C)c(O)c4c(O)c(c(/C=N/N5CCN(C)CC5)c(O)c4c3C2=O)NC(=O)/C(C)=C\C=C\[C@H](C)[C@H](O)[C@@H](C)[C@@H](O)[C@@H](C)[C@H](OC(C)=O)[C@@H]1C
active: [1] 13 µM | [5] 0.563 µM | [7] 0.359 µM | [8] 0.427 µM | CYP2C8 (gene 1558) 0.232 µM | CYP2E1 (gene 1571) 1.06 µM | CYP4A11 (gene 1579) 0.593 µM
not listed: CYP2C9 (gene 1559) | [10] | [13] | [14]
inactive: all other assays above

CCCCOC(=O)CC(CC(=O)OCCCC)(OC(C)=O)C(=O)OCCCC
not listed: CYP2E1 (gene 1571) | [10] | [13] | [14]
inactive: all other assays above

COc1cccc([C@H](O)C2CCN(CCc3ccc(F)cc3)CC2)c1OC
active: [5] 58.9 µM | [7] 13.9 µM | [8] 50 µM | [9] 70.5 µM
not listed: CYP2E1 (gene 1571) | [13] | [14]
inactive: all other assays above

O=C(O)Cc1cc(I)c(Oc2ccc(O)c(I)c2)c(I)c1
active: [1] 74.7 µM | [2] 84.9 µM | [3] 84 µM | [5] 2.37 µM | [7] 93.8 µM | [8] 93.1 µM | CYP2C9 (gene 1559) 79.5 µM | CYP4A11 (gene 1579) 74 µM | [9] 78.9 µM
inactive: BCL2L11 (gene 10018) | [4] | Caspase-3 (Homo sapiens) | [12] | [6] | CYP2C8 (gene 1558) | [10] | [11] | [14]
